# High-throughput results deposited in PubChem by National Center for Advancing Translational Sciences (NCATS).
# Pf growth 48h – Primary qHTS for delayed death inhibitors of the malarial parasite plastid, 48 hour incubation; P. falciparum luciferase growth in erythrocytes, 48 h; Potency, µM (top dose mostly 28.7 µM), for the others: top-dose activity change, negative = inhibition, usual class: inhibitors; 310,000 tested, 5.9% active; further: potency means the concentration at half of the fitted maximal effect; on the % scale 0 is the no-effect control and ±100 the full control effect
#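 In quantitative HTS format, infected erythrocytes bearing luciferase-reporter parasites were treated for a single generation at 37 C. Luminescence after adding detection reagent served as the growth measure.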
# Pf growth 96h – Primary qHTS for delayed death inhibitors of the malarial parasite plastid, 96 hour incubation; P. falciparum luciferase reporter growth, 96 h; Potency, µM (series often up to 28.7 µM), without a hit: at the highest dose activity change, negative = inhibition, hits mostly inhibitors; 320,000 tested, 6.9% active; AID 504834, 2011; further: potency means the concentration at half of the fitted maximal effect; on the % scale 0 is the no-effect control and ±100 the full control effect
#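 Plates of compound plus infected erythrocytes (2% hematocrit, 0.05% parasitemia final) incubate 96 hours, 37 C, 5% CO2. Detection reagent added; reduced luminescence from the parasites' luciferase reporter flags inhibition.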
# CHX counter – Cycloheximide Counterscreen for Small Molecule Inhibitors of Shiga Toxin | cell reporter, cycloheximide protein synthesis inhibition counterscreen | max response, % | 300,000 tested, 12% active; in the data active means max response mostly above about 13%, no sharp cut-off; inactive means mostly below about 14%; further: read at 38.3 µM for the half of the compounds with a filed dose; 0% is about no effect
# Shiga inhibitor – A qHTS for Small Molecule Inhibitors of Shiga Toxin; inhibition, % at 38.7 µM; 290,000 tested, 9.2% active; Vero cells, Shiga toxin protein synthesis inhibition reporter; in the data active means inhibition mostly above about 28%, no sharp cut-off; inactive means mostly below about 43%; further: 0% is about no effect
# The depositor's hits bear a star; i = inactive; ? = inconclusive; . = no result given; [ ] = remark or other dose. Only some compounds are listed: those with a hit (about 21% of all), similar ones and a draw of the others. Unless noted, the call rests on the fitted dose curve; in most records, active means well fitted inhibition curve with a large enough effect; inconclusive means small, poorly fitted or top-dose-only effect, or another doubt; inactive means no such curve, though single readings can be large or run the other way.
SMILES,Pf growth 48h,Pf growth 96h,CHX counter,Shiga inhibitor
CCOc1ccccc1CN1CCN(CC2=Cc3cc(OC)ccc3OC2)CC1CCO (stereo unspecified),9.3µM*,?,1,-8
CC(C)N(C(=O)COC(=O)c1cccc(S(=O)(=O)N2CC3(C)CC2CC(C)(C)C3)c1)C(C)C (stereo unspecified),?,-4%,.,.
Cc1cccc(C)c1NC(=O)CCCSc1nnc(-c2ccc(F)cc2)n1-c1ccccc1,-14%,12µM*,1,-22
CCCCN(C)S(=O)(=O)c1cc2c3c(c1)CCC(=O)N3CCC2,-3%,19%,-3,-9
C/C(=N\NC(=S)NC1CCCCC1)c1ccc(Cl)c(Cl)c1,2.3µM*,4.1µM*,-1,-2
CCOc1ccc(-c2csc(Cn3c(CN4CCN(C)CC4)nc4ccccc4c3=O)n2)cc1,?,?,1,-1
O=C(CCNS(=O)(=O)c1ccccc1)OCC(=O)c1ccc(Cl)cc1,8%,1%,.,.
Cc1sc2ncnc(N3CCC(C(=O)Oc4cccc(Cl)c4Cl)CC3)c2c1C,-2%,14%,-1,14
C=CCSc1nc2c(cc1C#N)CCC2,-7%,?,16*,28
CCN1C(=O)[C@H]2[C@@H](c3ccc(Cl)cc3)N3C(=O)CN(CCOC)C(=O)[C@@]3(Cc3ccccc3)[C@H]2C1=O,29%,18%,1,-6
O=C(Nc1cccs1)NC1CCCC1,.,.,25*,95
CS(=O)(=O)N(CC(=O)N1CCN(Cc2ccc3c(c2)OCO3)CC1)Cc1ccc(Cl)cc1,.,1.9µM*,-2,-15
CC(NC(=O)COC(=O)c1ccc2c(=O)n3c(nc2c1)CCCCC3)c1ccccc1 (stereo unspecified),?,-21%,.,.
CCN=C1SC(CC(=O)NC(C)c2ccccc2)C(=O)N1CC (stereo unspecified),6%,24%,-3,-4
COc1ccccc1Cc1nc(-c2ccc(Br)o2)no1,.,-4%,34*,78
COc1ccc(-c2cc(C#N)nc(NN)n2)cc1,?,2.9µM*,10,2
CCCC(C(=O)NC1CCCC1)N(Cc1ccccc1Cl)C(=O)c1snc(C(N)=O)c1N (stereo unspecified),?,-11%,-3,-6
O=Cc1c(N2CCN(CCO)CC2)nc2ccccn2c1=O,0%,10µM*,-2,-3
CCOC(=O)C1(Cc2ccccc2C)CCCN(C(=O)CN2CCCCC2=O)C1 (stereo unspecified),?,15%,7,29
Cc1cc(NC(=O)CSc2nc3cc(Cl)ccc3c(=O)n2C(C)C)no1,0%,0%,.,.
COc1ccc2cc(CO)n(C)c2c1,12µM*,?,.,.
O=C(c1cc(C2CC2)nc2ccccc12)N1N=C(C(F)F)CC1(O)C(F)F (stereo unspecified),-6%,?,0,-10
Cc1cc(OCC(=O)NC2CCN(Cc3ccccc3)CC2)c2c(C)cc(=O)oc2c1,?,?,7,2
CCCC(=O)NCCc1cc(OC)c(OC)cc1Br,5%,8%,-5,4
CN(CCOC(=O)c1ccc2c(c1)OCO2)C(C)(C)C,-12%,16%,7,15
SMILES,Pf growth 48h,Pf growth 96h,CHX counter,Shiga inhibitor
CC1(C)O[C@@H]2C[C@H]3[C@H]4C[C@H](F)C5=CC(=O)C=C[C@@]5(C)[C@@H]4[C@H](O)C[C@]3(C)[C@]2(C(=O)CO)O1,-10%[12.8 µM],-24%[12.8 µM],.,.
COc1cccc(C(=O)Nc2nnc(-c3ccccc3)s2)c1OC,88%,185%,43*,41*
COc1cccc(C(=O)NC(=S)Nc2ccccc2N2CCCC2)c1,?,?,17*,40
CCCCC[C@H](O)/C=C\[C@H]1[C@H](C/C=C\CCCC(=O)O)[C@@H](O)C[C@H]1O (tested in a mixture with another compound),-7%[12.8 µM],?,.,.
Cc1ccc(NC2=C(NCCO)C(=O)c3ccccc3C2=O)cc1,5.9µM*,67%,32*,87*
COc1ccc(NC(=O)C2CC(=O)N(CCc3ccc(F)cc3)C2)c(OC)c1 (stereo unspecified),-4%,-4%,-2,-3
CC(=O)NC(CC(=O)OCC(=O)c1ccc(NC(=O)CC(C)C)cc1)c1ccccc1 (stereo unspecified),?,-11%,.,.
Clc1ccc(-n2nnc(-c3cccnc3)n2)cc1Cl,80%,-4%,41*,41*
COc1ccccc1C(=O)Nc1nnc(-c2ccccc2)s1,52%,-13%,35*,.
CC(=O)N1c2ccc(S(=O)(=O)N(C)CC(=O)NCc3ccccc3)cc2CC1C (stereo unspecified),-8%,?,1,-3
CCN(CC)c1ccc2c(C)c(Cl)c(=O)oc2c1,2%,?,10,24
